Records with an inconclusive call do not appear. A call without a number means that no potency is given here. Activity calls are given as the source filed them. Calls come from the whole dose curve; as a rule, active = well fitted inhibition curve with a large enough effect; inconclusive = small, poorly fitted or top-dose-only effect; inactive = no such curve, though single readings can be large or run the other way.
Tested on: Zika virus NS2B-NS3 protease (linked)
Experiment: Optimization screen NINDS Rhodamine qHTS for Zika virus inhibitors: Linked NS2B-NS3 protease assay
Conditions: fluorogenic rhodamine substrate; series mostly up to 105 µM
Summary of the method: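 Linked NS2B-NS3 (GGGGSGGGG linker), 25 nM in 10 mM Tris-HCl pH 8.0, 0.01% Tween 20, preincubated 15 min with compound (up to 114 µM). Rhodamine110 substrate 1.5 µM; fluorescence change over 15 min (~15% conversion) fitted to 4-parameter Hill.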

SMILES	Potency
OC(c1cc(C(F)(F)F)nc2c(C(F)(F)F)cccc12)C1CCCCN1 (stereo not drawn)	inactive
CC[C@@H](C)[C@H]1O[C@]2(CC[C@H]1C)C[C@@H]1C[C@@H](CC=C(C)[C@@H](O[C@H]3C[C@H](OC)[C@@H](O[C@H]4C[C@H](OC)[C@@H](O)[C@H](C)O4)[C@H](C)O3)[C@@H](C)C=CC=C3CO[C@@H]4[C@H](O)C(C)=C[C@@H](C(=O)O1)[C@]34O)O2	39.3 µM (active)
CC1O[C@@H](O[C@@H]2C(O)C[C@H](O[C@@H]3C(O)C[C@@H](OC4CC[C@@]5(C)C6CC(O)[C@@]7(C)C(C8=CC(=O)OC8)CC[C@@]7(O)C6CC[C@@H]5C4)OC3C)OC2C)CC(O)[C@H]1O (stereo partly drawn)	inactive

— PubChem BioAssay AID1347155 (National Center for Advancing Translational Sciences (NCATS), 2019)
